DUSP3 inh – inhibitors of human VHR1 phosphatase (DUSP3); 290,000 compounds, 0.52% hits; inhibition, % at 13.3 µM; P51452; recombinant VHR phosphatase, pNPP absorbance; in the data active = inhibition above about 50%
Target sequence (P51452 whole entry, looked up): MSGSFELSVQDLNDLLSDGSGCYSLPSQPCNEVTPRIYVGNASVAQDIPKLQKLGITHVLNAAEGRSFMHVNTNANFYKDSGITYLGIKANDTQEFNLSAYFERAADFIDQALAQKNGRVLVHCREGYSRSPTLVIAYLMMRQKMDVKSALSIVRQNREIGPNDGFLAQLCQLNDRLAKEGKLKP
PfHsp40 rescue – rescue of PfHsp40-mediated yeast toxicity | growth rescue, % at 12.5 µM | S. cerevisiae expressing PfHsp40, growth rescue, ATP luminescence | 340,000 compounds, 0.68% hits; in the data active = growth rescue above about 28%, passing the limit was not always enough;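 also: yeast W303a lacking pdr1 and pdr3 grown in galactose medium; growth measured after three days at 30 °C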
PrPC TRFRET – reduces human prion protein on the cell surface; AID 720596; cell surface PrPC, TR-FRET read-out; inhibition, % at 13.8 µM; 370,000 compounds, 0.43% hits; in the data active = inhibition above about 24%; also: 0% = median of the test wells and 100% = reference compound wells
RN4220 kill – S. aureus RN4220 growth inhibition; OD600, 16 h; inhibition, % (test concentration not listed); 330,000 compounds, 0.33% hits; in the data active = inhibition above about 85%;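 also: plate controls were untreated cells for no effect and reference antibiotic for full effect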
Sa ugtP lethal – compounds lethal to S. aureus RN4220 ugtP deletion mutant; OD600 growth, 16 h; growth inhibition, % (concentration not given with the values); AID 1259309; 330,000 compounds, 0.54% hits; in the data active = growth inhibition above about 68%;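 also: plate controls were untreated wells for no effect and antibiotic for full effect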
* marks the source's active call; other numbers are inactive results; x = not tested or not shown. Rows were chosen to be rich in hits. Some 1.8% of all compounds tested hit in one or more screens of this group.

SMILES	DUSP3 inh	PfHsp40 rescue	PrPC TRFRET	RN4220 kill	Sa ugtP lethal
O=C(COC(=O)C=Cc1cccc(C(F)(F)F)c1)NC(c1ccccc1)c1ccccc1	x	x	x	20.7	-0.1
O=c1oc2ccccc2c(O)c1/C=C1\C=Nc2ccccc21	40.7	110.3*	4.3	36.7	28.9
CC1C(=NO)CC(c2ccccc2)NC1c1ccccc1 (centres undefined)	x	x	x	-1.6	16.1
CCC(CCC=C(C)C)C(=O)N(Cc1ccccc1)c1ccccc1 (centres undefined)	x	x	x	-4.2	13.1
OCCN(Cc1ccccc1)c1ncnc2sccc12	51.1*	0.8	15.1	3.6	1.0
CCOC(=O)c1c(SC)[nH]c2c(Cl)cccc2c1=O	21.0	92.5*	-3.3	6.3	2.7
COc1cc(C(=O)NC(=S)NNC(=O)c2cnccn2)cc(OC)c1OC	2.1	132.0*	11.7	19.6	-0.7
C=C1CC2C3CCc4cc(OC)ccc4C3CC[C@]12C (some centres undefined)	x	x	x	-10.4	88.6*
N#C/C(=C\c1cccc(NC(=O)c2ccccc2Cl)c1)C(=O)NCCc1ccccc1	55.4*	2.4	-0.5	20.9	-5.8
O=C(O)CC1c2ccccc2S(=O)(=O)N1C1CCCCC1 (centres undefined)	x	x	x	7.1	2.0
CN1CCN(C=C2SC(=S)NC2=O)CC1	x	x	x	2.5	-0.1
O=[N+]([O-])c1cnc(Sc2ccncn2)s1	22.4	19.7	-5.3	80.9	100.4*
Cc1c(C(=O)N(Cc2ccccc2)Cc2cccs2)cnn1-c1ccc(Cl)cc1	16.6	116.8*	7.9	x	x
Cc1ccsc1C=NNc1nc(=O)[nH]nc1C	x	x	x	4.9	0.9
CN1C(=CC=NNC(=O)c2ccccc2Br)C(C)(C)c2ccccc21	x	x	x	-2.3	88.0*
O=C(CN1c2ccccc2Sc2ccccc21)NNC(=O)Nc1ccc(Cl)c(Cl)c1	-4.0	1.8	-3.0	100.3*	100.8*
O=S1(=O)C=C(Sc2nnc(-c3ccccc3)o2)c2ccccc21	-10.1	0.6	x	92.6*	90.7*
c1cc(-c2sc(-c3ccncc3)c(-c3ccncc3)c2-c2ccncc2)ccn1	52.8*	x	-1.3	-1.3	-7.4
Cc1cccn2c(=O)c3cc(C(=O)NCCN4CCOCC4)c(=N)n(CCCN4CCOCC4)c3nc12	55.2*	-1.0	-36.7	-3.9	-2.2
O=C(CSc1ccccn1)Nc1nonc1[N+](=O)[O-]	-6.0	-1.4	4.5	40.4	86.5*
O=C(COC(=O)c1ccc([N+](=O)[O-])s1)NCc1ccccc1	22.5	-0.7	-5.0	10.0	7.1
Cn1c(COc2ccc3ccccc3c2)nnc1SCC(=O)OC1CCCCC1	30.5	49.0*	3.7	-1.7	-16.7
CCCN1CCN(C(=O)c2ccc(CS(=O)c3ccc(Br)cc3)o2)CC1 (centres undefined)	x	x	-4.2	x	x
CSC1=N/C(=C\c2ccccc2)C(=O)N1C	26.9	40.1*	0.3	4.1	4.9
O=C(CCl)c1ccc2c(c1)CCN2C(=O)C1CCCCC1	8.5	1.0	-7.7	98.2*	99.1*
SMILES	DUSP3 inh	PfHsp40 rescue	PrPC TRFRET	RN4220 kill	Sa ugtP lethal
O=C(NN=C/C=C/c1ccccc1)c1cccnc1	x	x	x	2.3	6.0
CCOC1OC(C(=O)Nc2ccccc2)=CC(c2ccc(Br)cc2)C1CCCO (centres undefined)	x	x	x	-5.8	-2.7
O=S(=O)(O)c1cc(Cl)cc(N=Nc2ccc(O)cc2O)c1O	x	58.3*	-26.4	x	x
CC[n+]1c(/C=C2\Sc3ccccc3N2C)ccc2cccc(C)c21	6.9	-0.5	-21.3	100.4*	100.7*
Cn1cnc(S(=O)(=O)N2CCN(c3cccc(C(F)(F)F)c3)CC2)c1	50.4*	0.1	10.3	1.6	3.3
CCOC(=O)c1c(C)[nH]c(C(=O)COC(=O)COc2ccccc2C=O)c1C	7.6	1.7	3.0	11.9	6.2
Cc1cc(C)cc(C(=O)Nc2c3c(nn2C(C)(C)C)CS(=O)(=O)C3)c1	51.3*	0.0	-4.2	2.2	1.6
C=CC(CC(C)C)N(Cc1ccccc1)S(=O)(=O)N(Cc1ccccc1)C(C=C)CC(C)C (centres undefined)	x	x	x	-6.8	-14.2
O=C(c1cnc2ccc3ccccc3c2c1)c1cc(F)ccc1O	26.3	83.6*	-11.4	18.3	0.6
Cc1nc2c(Cl)cccc2c2c1CC(CBr)O2 (centres undefined)	16.1	-1.2	11.4	4.0	4.8
C=C[C@]12CC[C@H](OC(C)=O)CC1=CCC1C2CC[C@@]2(C)C1CCC21OCCO1 (some centres undefined)	x	1.8	-1.3	-5.1	92.3*
C#CCOCCOCCOCCNc1nc(N2CCN(C(=O)C(CC(N)=O)n3cc(C(N)CC(N)=O)nn3)CC2)nc(N2CCN(C(=O)C(CCCN=C(N)N)n3cc(C(N)C(C)CC)nn3)CC2)n1 (centres undefined)	x	x	x	7.5	1.3
Cc1ccsc1C=NNC(=O)c1nnn(-c2nonc2N)c1C	x	x	x	-1.0	-3.1
COc1ccc(NC(=O)c2ccccc2[N+](=O)[O-])cc1	55.4*	-1.0	-6.1	-2.4	-0.4
Cc1ccc(C(=O)CSc2nc(C(C)C)nc3ccccc23)cc1	15.1	-2.3	8.5	2.7	20.7
O=C1CCC(C(=O)N2CCCC(C(=O)c3ccc4ccccc4c3)C2)=NN1 (centres undefined)	50.4*	-0.3	-1.4	-0.1	-0.8
NNc1nc(-c2ccccc2)c2cc(Br)ccc2n1	20.6	-0.6	-13.8	10.7	7.1
COC(=O)c1nnn(CC(=O)Nc2cccc(OC)c2)c1C(=O)OC	-4.2	80.0*	1.5	3.8	1.3
CC(=O)CC(O)CC(=O)C1OC(=O)CCCCCCCc2ccccc21 (centres undefined)	x	x	x	15.7	6.8
O=C(NCCO)C(=O)c1c(-c2ccc(Cl)cc2)cc2ccccn12	17.6	1.7	-10.9	5.6	1.5
CCC(=O)/C=C1/Sc2ccccc2N1CC	-5.3	1.2	-4.4	2.8	-8.8
CC1=NN(c2ccccc2)C(=O)C1=Cc1cn(CCC#N)nc1-c1ccc(Cl)cc1	x	x	x	8.3	-7.5
CC12CCC(CC1=NNC(=O)Nc1ccccc1)C2(C)C (centres undefined)	x	x	x	6.3	-8.7
Cc1ccccc1C(=O)NN=Cc1ccsc1C	x	x	x	4.7	5.4
Cc1ccc2nc(-c3cccnc3)cc(C(=O)Nc3ccc(F)cc3C)c2c1	52.9*	-0.5	5.2	-0.3	-0.8
CCn1c2ccc(C)cc2c2nc3cc(C(=O)O)ccc3nc21	8.3	311.9*	-4.3	8.6	11.3
O=C(Nc1nnc(C2CC2)s1)C1COc2ccccc2O1 (centres undefined)	14.0	-0.6	9.2	0.0	-8.5
O=Cc1ccc(OC(=O)C2CC(=O)N(c3ccc(F)cc3)C2)cc1 (centres undefined)	51.2*	0.9	7.9	0.6	-2.4
COC(=O)C(NCc1cccc(CNC(C(=O)OC)c2ccccc2)c1)c1ccccc1 (centres undefined)	x	x	x	4.8	-10.8
CC(=NNC(=S)Nc1cc(S(=O)(=O)N2CCOCC2)ccc1Cl)c1ccccc1F	x	x	x	17.0	-16.0

Screening data from PubChem BioAssay.
